From PubChem BioAssay AID2314 (National Center for Advancing Translational Sciences (NCATS), 2010) come the findings set out here.

In all, about 300,000 compounds went through this assay and about 37,000 (12%) were called active. This is one part of a sample in which actives are shown more often than they occur. A number with no mark means an inactive call. Cut-off read from the data, not from the text of the source: active = max response mostly above about 13% (no sharp cut-off); inactive = mostly below about 14%.

The nature of this assay: Cycloheximide Counterscreen for Small Molecule Inhibitors of Shiga Toxin. Note: read at 38.3 µM for the half of the compounds with a filed dose; 0% is about no effect. As to conditions: cell reporter, cycloheximide protein synthesis inhibition counterscreen; active compounds read high. (In general: A counterscreen serves to expose hits that act by an unwanted route or on another target.)
As for `COc1ccc(N=Nc2ccc(O)c(P(=O)(c3ccccc3)c3ccccc3)c2)cc1`, the max response is -8.38%. For `Cc1ccc(N2C(=O)C3C4C=CC(CC4)C3C2=O)cc1Cl` (centres undefined) the value was 0.718%.

As to `Cc1cc(NC(=O)CSc2nc(=O)cc(N)n2-c2ccc(F)cc2)no1`, the max response was -1.93%. As for `COc1ccc(NC(=O)c2cc(-c3ccc(C)cc3)on2)cc1`, the max response is 2.42%. Take `O=C(Oc1cccc(O)c1)C1CCCCC1`: the max response was 1.32%. For `COc1ccc(C(=O)NC2(C(F)(F)F)NC(=O)N(CCCc3ccccc3)C2=O)c(OC)c1OC` (centres undefined), the max response was 10.5%. Consider `COc1ccc(CC(=O)c2ccc(O)cc2O)cc1OC`, for which the max response was 12.9% (active).

As for `Cc1ccc(CS(=O)Cc2ccc(C(=O)N3CCOCC3)o2)cc1` (centres undefined), the max response is 0.901%. As to `Cc1ccc(CSc2nc3[nH]ncc3c(=O)[nH]2)cc1`, the max response was 44.4% (active). For `O=C(O)CCc1cccnc1` the value was 2.51%; for `CCOC(=O)c1c(NC(=O)c2ccc(N3CCOCC3)c([N+](=O)[O-])c2)sc(C)c1C`, 1.25%; for `N#CC(C#N)=CN=c1ccn(Cc2ccc(Cl)cc2Cl)cc1`, -0.809%. As for `CCC(=O)c1cn(CCOc2ccccc2OC)c2ccccc12`, the max response is 3.68%.

Regarding `CCCn1c(CCNc2nc(-c3ccc(OC)cc3)cs2)nc2ccccc21`, the max response is 6.09% (active). On to `CCOc1cc(/C=C/c2nc3ccccc3c(=O)[nH]2)cc(Br)c1OC`, for which the max response is 2.32%. Consider `CN1CCN(Cc2ccc(OC(F)(F)F)cc2)CC1`, for which the max response is -2.95%.

Consider `COc1ccccc1CC(=O)NCCc1c[nH]c2ccccc12`, for which the max response is 5.67%. In the case of `Nc1[nH]c(=S)nc2nc(-c3ccccc3)c(-c3ccccc3)nc12`, the max response was -2.36%.

With `O=C(NCCO)C(=O)NCC(c1ccc2c(c1)OCO2)N1CCN(c2ccc(F)cc2)CC1` (centres undefined), the max response was -1.46%. As for `NC(=O)NC(=O)CSc1nc2cc([N+](=O)[O-])ccc2n1-c1cccc(C(F)(F)F)c1`, the max response was -1.36%.

Take `COc1ccc(CNc2nccs2)cc1`: the max response is 15.6% (active). In the case of `CCC(CC)COC(=O)C1=C(C)NC(=O)NC1c1ccc([N+](=O)[O-])cc1` (centres undefined), the max response was -4.34%. Consider `Cn1nc(-c2ccccc2)c2cc([N+](=O)[O-])ccc21`, for which the max response is 1.38%. As for `CCCC(=O)Nc1ccc2c(c1)nc(CCNC(=O)c1ccco1)n2C`, the max response is -0.909%. For `COc1ccc(S(=O)(=O)Nc2ccc3oc(C)c(C(C)=O)c3c2)cc1`, the max response is -0.324%. For `O=C(CSc1ccc(-c2ccc(F)cc2)nn1)Nc1ccc2c(c1)OCCO2` the value was 10.9%; for `CCn1c(SCC(=O)NC2=NCCS2)nnc1C(C)NC(=O)c1ccccc1F` (centres undefined), -2.33%; for `COc1ccc(/C(N)=N/OC(=O)CCCc2ccccc2)cc1`, 44.3% (active). `CC(=O)Nc1ccc(S(=O)(=O)N2CCC(C(=O)N[C@@H](Cc3ccccc3)C(=O)O)CC2)cc1`: the max response is 10.8%. With `S=c1[nH]ccn1-c1ccc(Cl)cc1`, the max response was -4.55%. For `O=[N+]([O-])c1ccc(N/N=C/c2ccccc2)cc1` the value was 34.7% (active); for `CS(=O)(=O)c1ccc2nc(NC(=O)C3CCCCC3)sc2c1`, 9.31%; for `COc1ccc(CN(C)C(C)C(=O)NC2CCCc3ccccc32)cc1` (centres undefined), 4.63%. For `O=c1c2c3c(sc2n(CCN2CCCC2)c(=O)n1Cc1ccccc1)CCCCC3`, the max response is -3.62%. On to `Cc1cc(C)cc(N(CC(=O)N2CC=C(c3ccccc3)CC2)S(=O)(=O)c2c(C)noc2C)c1`, for which the max response is 8.05%.

On to `O=c1c2ccccc2nc(/C=C/c2ccc(F)cc2)n1-c1ccccc1O`, for which the max response is 6.44%. Consider `COc1ccc(/C=C/C(=O)N2CCCC2)cc1OC`, for which the max response is 5.12%. Regarding `O=C(NCCc1ccc(Cl)cc1Cl)c1cc([N+](=O)[O-])c[nH]c1=O`, the max response is -5.02%.

Take `N/C(=N\OC(=O)Nc1ccccc1)c1ccno1`: the max response was 24.5% (active). As for `C=CCn1c(SCc2ccc(C(=O)NCCO)cc2)nc2ccccc2c1=O`, the max response was 0.679%. On to `COC(=O)Cn1cc(C(=O)c2cccs2)c2ccccc21`, for which the max response is -0.264%. Turning to `CC1=C(C)C(=O)OC(C(C)C2CCC3C4CC=C5CC(OC6OC(COC7OC(CO)C(O)C(O)C7O)C(O)C(O)C6O)CC(O)C5(C)C4CCC23C)C1` (centres undefined), the max response is 7.38%. As to `O=C(Nc1ccccc1Cl)c1ccc2nsnc2c1`, the max response was 30.7% (active). `CC(C)C(c1nnnn1C1CCCCC1)N1CCN(C(=O)c2ccco2)CC1` (centres undefined): the max response was -3.08%. For the molecule `COc1cc(/C=N/N2CCN(c3ccccc3)CC2)ccc1OC(C)=O`, the max response is 15.1%. Consider `COc1ccccc1-n1cnc2cc(NS(=O)(=O)c3ccccc3)ccc21`, for which the max response is 33.5% (active). As for `Cc1ccc2nc(-c3ccc(Br)cc3)cn2c1`, the figure is 17.6% (active); as for `O=C(c1cccs1)C1C(c2ccc(Br)cc2)NC(=S)NC1(O)C(F)(F)F` (centres undefined), 29.2% (active); as for `NS(=O)(=O)c1ccc(N=Nc2c(O)[nH]c3ccc(Br)cc23)cc1`, -3.08%.

With `O=C(CCN1C(=O)[C@H]2CC=CC[C@H]2C1=O)NCc1nc(-c2ccccc2)no1`, the max response was 6.47%.

On to `C=CCN(CC=C)C(=O)Nc1ccc(OCC)cc1`, for which the max response is 12.5%. As for `O=C(Cc1c(F)cccc1Cl)N1CCN(C(=O)c2ccco2)CC1`, the max response is -3.56%. Regarding `Cc1cc2oc(=O)cc(CN(C)Cc3ccc(OC(F)F)cc3)c2cc1Cl`, the max response was -1.16%.

For `CC(C)(C)c1cc(C(=O)NN)n(Cc2ccc(Cl)cc2Cl)n1`, the max response is -2.75%. As to `Cc1c(C)c2c(OCC(=O)N[C@@H](C(=O)O)c3ccccc3)cc3c(c2oc1=O)CCC(C)(C)O3`, the max response is 0.453%. Regarding `Cc1ccc(Cl)cc1N1CCN(C(=O)c2cccc3c(=O)c(C)c(-c4ccccc4)oc23)CC1`, the max response is 3.64%. For `Clc1ccc(C2[C@H]3CN(CC4CCCCC4)[C@H](c4ccccc4)C34CC2(c2cccnc2)C4)cn1` (some centres undefined), the max response is -6.35%.

For `COc1cc(C(=O)OC2CCOC2=O)c([N+](=O)[O-])cc1OC` (centres undefined), the max response was -5.93%. For `O=S(=O)(c1ccc(F)cc1)n1ccc(-c2cnc(-c3ccccc3)s2)n1`, the max response was 1.13%.

For the molecule `O=C1COc2ccc(S(=O)(=O)NCCc3ccc(Cl)cc3)cc2N1`, the max response is -8.47%. In the case of `CC(CCc1ccccc1)NC(=O)c1ccc(Br)o1` (centres undefined), the max response is 5.6%. As to `O=C(Nc1ccccc1F)c1ccccc1-c1ccc(C(F)(F)F)cc1`, the max response was -2.22%. Regarding `O=C(CSc1ccc(/C=N/NC(=O)c2cccc(F)c2)o1)Nc1ccccc1`, the max response was 47.1% (active). As for `CC(=O)c1c(Nc2ccccc2)sc(C(=O)c2ccccc2)c1C`, the figure is 0.579%.
